Test results: PubChem BioAssay (NCATS)
Records with an inconclusive call do not appear. Calls of active or inactive are those of the source. Calls follow the shape of the dose curve; as a rule, active = well fitted cell-killing curve with a large enough effect; inconclusive = small, poorly fitted or top-dose-only effect, or effect the other way; inactive = flat fitted curve, though single readings scatter.

What was measured:
Assay in all cases: Primary qHTS to identify gynecologic anti-cancer compounds using libraries of approved drugs and bioactive compounds (AID 1345084); also: nearly all actives have a fitted effect of over 55% in size
[1] = system: C33A; settings: Gynecologic cancer cell panel viability, ATPlite luminescence, 48 h; series mostly up to 57.5 µM
Outline: (§1)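 48 h compound exposure at 37 C, 5% CO2; five-point qHTS. ATPlite luminescence readout of cell ATP.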

[2] = system: CAOV3; settings: Gynecologic cancer cell panel viability, ATPlite luminescence, 48 h; series mostly up to 57.5 µM
Outline: as §1

[3] = system: CASKI; settings: Gynecologic cancer cell panel viability, ATPlite luminescence, 48 h; series mostly up to 57.5 µM
Outline: as §1

[4] = system: Es-2; settings: Gynecologic cancer cell panel viability, ATPlite luminescence, 48 h; series mostly up to 57.5 µM
Outline: as §1

[5] = system: HeLa; settings: Gynecologic cancer cell panel viability, ATPlite luminescence, 48 h; series mostly up to 57.5 µM
Outline: as §1

[6] = system: Hek293T; settings: Gynecologic cancer cell panel viability, ATPlite luminescence, 48 h, control line for the selectivity index; series mostly up to 57.5 µM
Outline: as §1

[7] = system: JEG-3; settings: Gynecologic cancer cell panel viability, ATPlite luminescence, 48 h; series mostly up to 57.5 µM
Outline: as §1

[8] = system: OV90; settings: Gynecologic cancer cell panel viability, ATPlite luminescence, 48 h; series mostly up to 57.5 µM
Outline: as §1

[9] = system: PA-1; settings: Gynecologic cancer cell panel viability, ATPlite luminescence, 48 h; series mostly up to 57.5 µM
Outline: as §1

[10] = system: SKOV3; settings: Gynecologic cancer cell panel viability, ATPlite luminescence, 48 h; series mostly up to 57.5 µM
Outline: as §1

[11] = system: Tov-21-G; settings: Gynecologic cancer cell panel viability, ATPlite luminescence, 48 h; series mostly up to 57.5 µM
Outline: as §1

[12] = system: Tov112D; settings: Gynecologic cancer cell panel viability, ATPlite luminescence, 48 h; series mostly up to 57.5 µM
Outline: as §1
% is scaled to controls: 0 for no effect and ±100 for the full control effect.

OC[C@H]1O[C@@H](OCCc2ccccc2)[C@H](O[C@@H]2OC[C@](O)(CO)[C@H]2O)[C@@H](O)[C@@H]1O
inactive: Potency [1] | Potency [2] | Potency [3] | Potency [4] | Potency [5] | Potency [6] | Potency [7] | Potency [8] | Potency [9] | Potency [10] | Potency [11] | Potency [12]

CC(C)c1ccc(CO)cc1O[C@@H]1O[C@H](CO)[C@@H](O)[C@H](O)[C@H]1O
inactive: Potency [1] | Potency [2] | Potency [3] | Potency [4] | Potency [5] | Potency [6] | Potency [7] | Potency [8] | Potency [9] | Potency [10] | Potency [11] | Potency [12]

C=C(C(=O)O)C1CCC2(C)CCC(O)C(C)(O)C2C1 (centres undefined)
inactive: Potency [1] | Potency [2] | Potency [3] | Potency [4] | Potency [5] | Potency [6] | Potency [7] | Potency [8] | Potency [9] | Potency [10] | Potency [11] | Potency [12]

CC(C)c1ccc2c(c1)C(=O)CC1[C@@](C)(C(=O)O)CCC[C@]21C (some centres undefined)
inactive: Potency [1] | Potency [2] | Potency [3] | Potency [4] | Potency [5] | Potency [6] | Potency [7] | Potency [8] | Potency [9] | Potency [10] | Potency [11] | Potency [12]

CC(=O)OC/C=C(\C)C(CC1C(C)=C(OC(C)=O)C(=O)C2C(C)(C)C(O)CCC12C)OC(C)=O (centres undefined)
inactive: Potency [1] | Potency [2] | Potency [3] | Potency [4] | Potency [5] | Potency [6] | Potency [7] | Potency [8] | Potency [9] | Potency [10] | Potency [11] | Potency [12]

Cn1ncnc1COc1nn2c(-c3cc(F)ccc3F)nnc2cc1C(C)(C)C
inactive: Potency [1] | Potency [2] | Potency [3] | Potency [4] | Potency [5] | Potency [6] | Potency [7] | Potency [8] | Potency [9] | Potency [10] | Potency [11] | Potency [12]

CC1=C(C)C(=O)OC(C(C)C2CCC3C4CC=C5CC(OC6OC(COC7OC(CO)C(O)C(O)C7O)C(O)C(O)C6O)CC(O)C5(C)C4CCC23C)C1 (centres undefined)
inactive: Potency [1] | Potency [2] | Potency [3] | Potency [4] | Potency [5] | Potency [6] | Potency [7] | Potency [8] | Potency [9] | Potency [10] | Potency [11] | Potency [12]

Cc1cn(C2C=CC(CO)O2)c(=O)[nH]c1=O (centres undefined)
inactive: Potency [1] | Potency [2] | Potency [3] | Potency [4] | Potency [5] | Potency [6] | Potency [7] | Potency [8] | Potency [9] | Potency [10] | Potency [11] | Potency [12]

COc1ccc(/C=C\C(=O)O)c(O[C@@H]2O[C@H](CO)[C@@H](O)[C@H](O)[C@H]2O)c1
inactive: Potency [1] | Potency [2] | Potency [3] | Potency [4] | Potency [5] | Potency [6] | Potency [7] | Potency [8] | Potency [9] | Potency [10] | Potency [11] | Potency [12]

CC(C)(C)NC(=O)[C@@H](c1cccnc1)N(C(=O)c1ccco1)c1ccc(C(C)(C)C)cc1
inactive: Potency [1] | Potency [2] | Potency [3] | Potency [4] | Potency [5] | Potency [6] | Potency [7] | Potency [8] | Potency [9] | Potency [10] | Potency [11] | Potency [12]

CC1=CC(=O)CC(C)(C)C1/C=C/C(C)O[C@@H]1O[C@H](CO)[C@@H](O)[C@H](O)[C@H]1O[C@@H]1OC[C@](O)(CO)[C@H]1O (some centres undefined)
inactive: Potency [1] | Potency [2] | Potency [3] | Potency [4] | Potency [5] | Potency [6] | Potency [7] | Potency [8] | Potency [9] | Potency [10] | Potency [11] | Potency [12]

COC(=O)N[C@H](C(=O)N1[C@@H]2CC[C@@H](C2)[C@H]1c1nc2ccc(-c3ccc4c(c3)C(F)(F)c3cc(-c5cnc([C@@H]6CCC7(CC7)N6C(=O)[C@@H](NC(=O)OC)C(C)C)[nH]5)ccc3-4)cc2[nH]1)C(C)C
inactive: Potency [1] | Potency [2] | Potency [3] | Potency [4] | Potency [5] | Potency [6] | Potency [7] | Potency [8] | Potency [9] | Potency [10] | Potency [11] | Potency [12]

CC1(C)CCC2(C(=O)OC3OC(CO)C(O)C(O)C3O)CCC3(C)C(=CCC4C5(C)CCC(OC6OC(C(=O)O)C(OC7OC(CO)C(O)C(O)C7O)C(OC7OC(CO)C(O)C(O)C7O)C6O)C(C)(C)C5CCC43C)C2C1 (centres undefined)
inactive: activity change, negative = cytotoxicity [1] -2.64% [at 11.6 µM] | activity change, negative = cytotoxicity [2] 3.96% [at 11.6 µM] | activity change, negative = cytotoxicity [3] 5.46% [at 11.6 µM] | activity change, negative = cytotoxicity [4] -0.153% [at 11.6 µM] | activity change, negative = cytotoxicity [5] 10.1% [at 11.6 µM] | activity change, negative = cytotoxicity [6] -1.3% [at 11.6 µM] | activity change, negative = cytotoxicity [7] -1.35% [at 11.6 µM] | activity change, negative = cytotoxicity [8] 3.02% [at 11.6 µM] | activity change, negative = cytotoxicity [9] 16.1% [at 11.6 µM] | activity change, negative = cytotoxicity [10] 13.2% [at 11.6 µM] | activity change, negative = cytotoxicity [11] 1.15% [at 11.6 µM] | activity change, negative = cytotoxicity [12] 6% [at 11.6 µM]

CC1CC(O)C2(OC1=O)OC1C(O)C3C4CCC5CC(OC6OC(CO)C(O)C(O)C6OC6OC(C)C(O)C(O)C6O)CCC5(C)C4CCC3(C)C1C2C (centres undefined)
inactive: Potency [1] | Potency [2] | Potency [3] | Potency [4] | Potency [5] | Potency [6] | Potency [7] | Potency [8] | Potency [9] | Potency [10] | Potency [11] | Potency [12]

CC(C)/C=C1\NC(=O)C(C(C)C)n2c1nc1c(c2=O)C=CC=CO1 (centres undefined)
inactive: Potency [1] | Potency [2] | Potency [3] | Potency [4] | Potency [5] | Potency [6] | Potency [7] | Potency [8] | Potency [9] | Potency [10] | Potency [11] | Potency [12]

CC1OC(O[C@H]2CC[C@@]3(C)C(CC[C@]4(C)C3CC=C3C5CC(C)(C)CC[C@]5(C(=O)OC5OC(CO)C(OC6OC(COC7OCC(O)C(O)C7O)C(O)C(O)C6O)C(O)C5O)CC[C@]34C)C2(C)C)C(O)C(O)C1OC1OCC(OC2OCC(O)C(O)C2O)C(O)C1O (some centres undefined)
inactive: activity change, negative = cytotoxicity [1] 24.4% [at 6.55 µM] | activity change, negative = cytotoxicity [2] 3.53% [at 6.55 µM] | activity change, negative = cytotoxicity [3] -2% [at 6.55 µM] | activity change, negative = cytotoxicity [4] 0.974% [at 6.55 µM] | activity change, negative = cytotoxicity [5] -5.59% [at 6.55 µM] | activity change, negative = cytotoxicity [6] 2.21% [at 6.55 µM] | activity change, negative = cytotoxicity [7] 7.58% [at 6.55 µM] | activity change, negative = cytotoxicity [8] 5.67% [at 6.55 µM] | activity change, negative = cytotoxicity [9] -4.41% [at 6.55 µM] | activity change, negative = cytotoxicity [10] 5.68% [at 6.55 µM] | activity change, negative = cytotoxicity [11] -0.908% [at 6.55 µM] | activity change, negative = cytotoxicity [12] -13.2% [at 6.55 µM]

CC(=O)OC[C@]12[C@H](OC(C)=O)C(=O)[C@@H]3[C@@H](OC(C)=O)[C@@]14O[C@@]3(C)COC(=O)c1cccnc1[C@@H](C)[C@H](C)C(=O)O[C@@H]([C@H](O)[C@@H]2OC(C)=O)[C@]4(C)O
inactive: Potency [1] | Potency [2] | Potency [3] | Potency [4] | Potency [5] | Potency [6] | Potency [7] | Potency [8] | Potency [9] | Potency [10] | Potency [11] | Potency [12]

Oc1ccc2nc(CN3CCC(Cc4ccccc4F)CC3)[nH]c2c1
inactive: Potency [1] | Potency [2] | Potency [3] | Potency [4] | Potency [5] | Potency [6] | Potency [7] | Potency [8] | Potency [9] | Potency [10] | Potency [11] | Potency [12]

O=C(/C=C/c1ccc(O)cc1)N[C@@H](Cc1ccc(O)cc1)C(=O)O
inactive: Potency [1] | Potency [2] | Potency [3] | Potency [4] | Potency [5] | Potency [6] | Potency [7] | Potency [8] | Potency [9] | Potency [10] | Potency [11] | Potency [12]

C=C1CCC2C(C(C)(C)O)CCC2(C)CC(O)C(=C)CCC1O (centres undefined)
inactive: Potency [1] | Potency [2] | Potency [3] | Potency [4] | Potency [5] | Potency [6] | Potency [7] | Potency [8] | Potency [9] | Potency [10] | Potency [11] | Potency [12]

CC1(C)CC2C=C(C(=O)O)C3COC(=O)C(O)(CO)C23C1 (centres undefined)
inactive: Potency [1] | Potency [2] | Potency [3] | Potency [4] | Potency [5] | Potency [6] | Potency [7] | Potency [8] | Potency [9] | Potency [10] | Potency [11] | Potency [12]

Cc1cc2c(c(=O)[nH]1)OC(C(O)CC(C)C)O2 (centres undefined)
inactive: Potency [1] | Potency [2] | Potency [3] | Potency [4] | Potency [5] | Potency [6] | Potency [7] | Potency [8] | Potency [9] | Potency [10] | Potency [11] | Potency [12]

Cc1ccccc1NC(=O)Nc1ccc(CC(=O)N(C)[C@@H](CC(C)C)C(=O)NCC[C@H](NC(=O)[C@@H]2CCCN2S(=O)(=O)c2cc(Cl)cc(Cl)c2)C(=O)O)cc1
inactive: Potency [1] | Potency [2] | Potency [3] | Potency [4] | Potency [5] | Potency [6] | Potency [7] | Potency [8] | Potency [9] | Potency [10] | Potency [11] | Potency [12]

C=C(C)[C@@H]1CC[C@]2(C)CC[C@]3(C)[C@H](CC[C@@H]4[C@@]5(C)CC[C@@H](O)C(C)(C)[C@@H]5CC[C@]43C)[C@@H]12
inactive: Potency [1] | Potency [2] | Potency [3] | Potency [4] | Potency [5] | Potency [6] | Potency [7] | Potency [8] | Potency [9] | Potency [10] | Potency [11] | Potency [12]

COc1ccc(C2(O)c3ccccc3NC(=O)C2O)cc1 (centres undefined)
inactive: Potency [1] | Potency [2] | Potency [3] | Potency [4] | Potency [5] | Potency [6] | Potency [7] | Potency [8] | Potency [9] | Potency [10] | Potency [11] | Potency [12]

C[C@H]1CC(=O)Nc2cccc(-c3cnn(C(C)(C)C)c3)c2N1
inactive: Potency [1] | Potency [2] | Potency [3] | Potency [4] | Potency [5] | Potency [6] | Potency [7] | Potency [8] | Potency [9] | Potency [10] | Potency [11] | Potency [12]

C[C@H]1CC[C@@H]2N(C1)C[C@@H]1[C@H]([C@@H](O)[C@H](O)[C@]3(O)[C@H]1C[C@@]14OC5(O)[C@@H](C[C@@H](O)[C@@H]31)[C@]4(C)CC[C@@H]5O)[C@]2(C)O
inactive: Potency [1] | Potency [2] | Potency [3] | Potency [4] | Potency [5] | Potency [6] | Potency [7] | Potency [8] | Potency [9] | Potency [10] | Potency [11] | Potency [12]
